Assay results reported in paper PMC7862700, “An all-to-all approach to the identification of sequence-specific readers for epigenetic DNA modifications on cytosine”.

How the values were obtained:
Assay in all cases: DAPPL (digital affinity profiling via proximity ligation, sequencing); 10 mM Tris-HCl pH 7.5, 50 mM NaCl, 1 mM DTT, 4% glycerol, room temperature, 30 min; GST-TFs on glutathione beads, 16-mer random dsDNA library, 0.1% formaldehyde crosslink after washing; high values mean tight binding
Conditions in all cases: protein: recombinant; tags: N-terminal GST; dsDNA, one strand shown
FLI1 = target: T1, FLI1 (Homo sapiens, UniProt Q01543 1-452)
T1 sequence: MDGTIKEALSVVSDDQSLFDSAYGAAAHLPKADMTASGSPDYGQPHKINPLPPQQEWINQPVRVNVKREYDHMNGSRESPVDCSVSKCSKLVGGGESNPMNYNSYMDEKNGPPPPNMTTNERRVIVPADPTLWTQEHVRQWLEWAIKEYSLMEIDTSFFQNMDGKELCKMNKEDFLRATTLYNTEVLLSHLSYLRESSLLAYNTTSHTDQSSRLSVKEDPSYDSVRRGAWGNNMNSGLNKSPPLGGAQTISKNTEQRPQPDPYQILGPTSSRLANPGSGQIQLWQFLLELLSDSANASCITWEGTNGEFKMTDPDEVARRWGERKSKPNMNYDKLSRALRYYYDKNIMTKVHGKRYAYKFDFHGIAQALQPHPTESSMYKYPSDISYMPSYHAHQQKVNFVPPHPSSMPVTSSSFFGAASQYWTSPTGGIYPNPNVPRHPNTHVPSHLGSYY
How it was run: (§1)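 Binding signal is defined as a hexamer's read frequency for one factor over its frequency for the tag-only sample. To obtain reads, GST-fused human transcription factors were expressed in yeast, captured on glutathione beads, barcoded with DNA and pooled with that sample. Pools met 200 nmole of a 16-mer random double-stranded DNA library in Tris/NaCl/DTT/glycerol buffer for 30 min at room temperature before washing, 0.1% formaldehyde crosslinking, proximity ligation (BsaI/T4 ligase, 1 h, 37 °C), PCR and Illumina NextSeq500 sequencing.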

FEV = target: T2, FEV (Homo sapiens, UniProt Q99581 1-238)
T2 sequence: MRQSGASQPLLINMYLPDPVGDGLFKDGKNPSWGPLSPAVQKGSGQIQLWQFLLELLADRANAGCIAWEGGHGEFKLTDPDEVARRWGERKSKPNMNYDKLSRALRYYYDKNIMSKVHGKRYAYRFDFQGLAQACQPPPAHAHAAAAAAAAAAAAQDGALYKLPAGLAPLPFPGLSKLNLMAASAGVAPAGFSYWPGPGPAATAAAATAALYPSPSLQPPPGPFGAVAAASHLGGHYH
How it was run: as §1

ELF4 = ELF4 (Homo sapiens, UniProt Q99607 1-663)
How it was run: as §1

ELK4 = target: T3, ELK4 (Homo sapiens, UniProt P28324-2 1-405)
T3 sequence: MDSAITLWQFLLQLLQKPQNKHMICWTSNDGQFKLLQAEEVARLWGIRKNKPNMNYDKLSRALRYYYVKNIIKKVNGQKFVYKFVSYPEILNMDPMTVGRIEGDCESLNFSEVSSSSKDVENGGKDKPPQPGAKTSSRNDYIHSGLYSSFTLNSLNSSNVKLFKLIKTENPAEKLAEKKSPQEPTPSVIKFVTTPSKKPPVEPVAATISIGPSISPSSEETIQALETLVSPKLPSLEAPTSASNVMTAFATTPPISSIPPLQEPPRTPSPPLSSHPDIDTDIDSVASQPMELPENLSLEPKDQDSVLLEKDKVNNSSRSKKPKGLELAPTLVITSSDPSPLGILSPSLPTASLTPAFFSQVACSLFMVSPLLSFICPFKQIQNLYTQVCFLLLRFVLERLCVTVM
How it was run: as §1

ELK1 = target: T4, ELK1 (Homo sapiens, UniProt P19419 1-428)
T4 sequence: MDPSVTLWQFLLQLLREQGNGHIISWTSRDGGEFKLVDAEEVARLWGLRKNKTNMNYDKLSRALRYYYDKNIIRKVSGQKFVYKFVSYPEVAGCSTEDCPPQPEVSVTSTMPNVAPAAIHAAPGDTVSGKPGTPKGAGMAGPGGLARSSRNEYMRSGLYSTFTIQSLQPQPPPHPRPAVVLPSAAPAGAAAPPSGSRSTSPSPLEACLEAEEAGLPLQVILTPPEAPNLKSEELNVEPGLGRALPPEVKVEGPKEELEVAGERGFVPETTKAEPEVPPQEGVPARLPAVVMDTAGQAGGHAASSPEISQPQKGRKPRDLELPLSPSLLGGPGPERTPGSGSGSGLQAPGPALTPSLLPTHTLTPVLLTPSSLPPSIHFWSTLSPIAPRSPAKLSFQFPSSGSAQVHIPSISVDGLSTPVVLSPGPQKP
How it was run: as §1

GABPA = target: T5, GABPA (Homo sapiens, UniProt Q06546 1-454)
T5 sequence: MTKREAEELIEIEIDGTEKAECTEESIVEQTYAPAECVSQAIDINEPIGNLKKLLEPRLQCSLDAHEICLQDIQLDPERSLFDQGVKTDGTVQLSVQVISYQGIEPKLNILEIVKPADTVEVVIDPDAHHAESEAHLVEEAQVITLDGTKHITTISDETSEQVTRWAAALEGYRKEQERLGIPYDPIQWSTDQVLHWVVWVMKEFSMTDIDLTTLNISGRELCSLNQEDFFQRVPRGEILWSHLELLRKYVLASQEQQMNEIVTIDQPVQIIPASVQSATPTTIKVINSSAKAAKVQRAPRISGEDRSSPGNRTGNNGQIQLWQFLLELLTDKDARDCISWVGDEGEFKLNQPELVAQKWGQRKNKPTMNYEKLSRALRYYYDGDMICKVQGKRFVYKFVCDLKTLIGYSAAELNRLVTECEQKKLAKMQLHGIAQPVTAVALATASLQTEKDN
How it was run: as §1

ELF1 = ELF1 (Homo sapiens, UniProt P32519 1-619)
How it was run: as §1

SPIB = SPIB (Homo sapiens, UniProt Q01892 1-262)
How it was run: as §1

ELF3 = target: T6, ELF3 (Homo sapiens, UniProt P78545 1-371)
T6 sequence: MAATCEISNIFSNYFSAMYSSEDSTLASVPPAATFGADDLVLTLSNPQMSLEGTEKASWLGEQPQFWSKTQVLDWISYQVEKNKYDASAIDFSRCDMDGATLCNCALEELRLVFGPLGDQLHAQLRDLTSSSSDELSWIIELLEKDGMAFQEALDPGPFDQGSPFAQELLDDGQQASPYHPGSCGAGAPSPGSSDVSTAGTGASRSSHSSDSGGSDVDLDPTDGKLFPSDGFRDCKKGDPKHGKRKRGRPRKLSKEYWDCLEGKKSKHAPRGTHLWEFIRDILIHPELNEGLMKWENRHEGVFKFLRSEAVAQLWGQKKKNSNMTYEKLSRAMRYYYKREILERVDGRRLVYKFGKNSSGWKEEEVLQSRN
How it was run: as §1

ERF = target: T7, ERF (Homo sapiens, UniProt P50548 1-548)
T7 sequence: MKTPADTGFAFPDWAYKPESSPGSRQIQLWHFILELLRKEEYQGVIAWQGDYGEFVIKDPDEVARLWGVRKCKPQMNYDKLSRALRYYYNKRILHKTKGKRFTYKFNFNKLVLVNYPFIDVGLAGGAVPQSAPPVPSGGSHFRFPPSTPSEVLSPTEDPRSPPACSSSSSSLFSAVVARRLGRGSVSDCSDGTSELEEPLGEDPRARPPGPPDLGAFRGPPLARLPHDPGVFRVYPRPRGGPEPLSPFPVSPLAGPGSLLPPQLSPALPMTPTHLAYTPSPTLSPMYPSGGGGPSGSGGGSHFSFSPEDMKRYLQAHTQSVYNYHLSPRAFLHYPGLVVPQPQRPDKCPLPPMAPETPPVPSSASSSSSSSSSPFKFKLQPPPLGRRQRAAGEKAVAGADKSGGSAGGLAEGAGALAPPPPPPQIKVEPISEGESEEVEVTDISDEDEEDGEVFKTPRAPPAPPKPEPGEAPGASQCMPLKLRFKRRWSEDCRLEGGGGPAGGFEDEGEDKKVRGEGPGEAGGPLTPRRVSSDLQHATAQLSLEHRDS
How it was run: as §1

ETV7 = target: T8, ETV7 (Homo sapiens, UniProt Q9Y603 1-341)
T8 sequence: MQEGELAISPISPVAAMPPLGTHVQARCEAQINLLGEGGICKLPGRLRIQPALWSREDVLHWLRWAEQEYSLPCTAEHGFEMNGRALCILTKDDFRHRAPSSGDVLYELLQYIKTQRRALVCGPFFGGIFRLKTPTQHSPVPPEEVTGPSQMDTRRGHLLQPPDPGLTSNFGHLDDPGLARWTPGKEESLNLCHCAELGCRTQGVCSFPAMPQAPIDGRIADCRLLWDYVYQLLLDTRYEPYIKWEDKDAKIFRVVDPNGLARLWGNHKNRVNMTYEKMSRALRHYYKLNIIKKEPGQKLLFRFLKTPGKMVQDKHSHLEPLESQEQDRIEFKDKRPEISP
How it was run: as §1

Sequence of ELF4 (Q99607 whole entry): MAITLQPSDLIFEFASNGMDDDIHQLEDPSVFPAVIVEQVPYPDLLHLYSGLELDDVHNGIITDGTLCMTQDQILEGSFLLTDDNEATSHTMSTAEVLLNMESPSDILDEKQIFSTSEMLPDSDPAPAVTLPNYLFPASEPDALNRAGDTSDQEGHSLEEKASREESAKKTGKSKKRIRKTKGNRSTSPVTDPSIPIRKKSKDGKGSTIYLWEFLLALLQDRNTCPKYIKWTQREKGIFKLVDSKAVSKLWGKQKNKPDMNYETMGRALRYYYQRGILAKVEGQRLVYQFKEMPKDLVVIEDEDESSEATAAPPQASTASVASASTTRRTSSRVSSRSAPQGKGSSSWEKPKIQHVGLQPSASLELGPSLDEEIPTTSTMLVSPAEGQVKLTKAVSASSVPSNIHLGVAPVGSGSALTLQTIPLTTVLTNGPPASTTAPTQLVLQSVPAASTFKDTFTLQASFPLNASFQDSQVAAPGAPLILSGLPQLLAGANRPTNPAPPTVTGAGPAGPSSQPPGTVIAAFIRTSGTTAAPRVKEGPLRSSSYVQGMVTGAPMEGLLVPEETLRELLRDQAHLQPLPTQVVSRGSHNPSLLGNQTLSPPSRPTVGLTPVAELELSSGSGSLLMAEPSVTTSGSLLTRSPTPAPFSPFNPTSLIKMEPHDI
Sequence of SPIB (Q01892 whole entry): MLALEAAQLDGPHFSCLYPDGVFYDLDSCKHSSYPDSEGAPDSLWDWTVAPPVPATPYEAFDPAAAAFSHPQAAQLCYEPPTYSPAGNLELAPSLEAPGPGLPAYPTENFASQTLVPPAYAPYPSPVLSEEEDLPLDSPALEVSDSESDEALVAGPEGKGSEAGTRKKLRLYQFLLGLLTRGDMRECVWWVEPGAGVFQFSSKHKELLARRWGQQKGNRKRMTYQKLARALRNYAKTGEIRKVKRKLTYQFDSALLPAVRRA
Sequence of ELF1 (P32519 whole entry): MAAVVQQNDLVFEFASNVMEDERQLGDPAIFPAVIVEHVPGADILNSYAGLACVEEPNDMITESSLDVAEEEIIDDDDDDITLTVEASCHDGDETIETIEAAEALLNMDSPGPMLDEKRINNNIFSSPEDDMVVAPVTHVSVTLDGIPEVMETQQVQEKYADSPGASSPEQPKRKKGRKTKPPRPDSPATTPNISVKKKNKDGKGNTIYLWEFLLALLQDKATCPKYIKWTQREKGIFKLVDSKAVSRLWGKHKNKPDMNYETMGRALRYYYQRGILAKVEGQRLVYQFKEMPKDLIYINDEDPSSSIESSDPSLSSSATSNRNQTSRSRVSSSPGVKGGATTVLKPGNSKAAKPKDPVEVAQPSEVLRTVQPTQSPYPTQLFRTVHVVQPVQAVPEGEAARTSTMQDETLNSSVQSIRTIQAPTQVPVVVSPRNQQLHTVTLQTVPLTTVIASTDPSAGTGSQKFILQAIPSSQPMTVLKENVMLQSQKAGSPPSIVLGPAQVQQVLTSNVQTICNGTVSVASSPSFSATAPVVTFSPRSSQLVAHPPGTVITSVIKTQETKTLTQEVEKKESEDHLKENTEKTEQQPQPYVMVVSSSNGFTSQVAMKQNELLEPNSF

| Sequence | binding signal (FLI1) | binding signal (FEV) | binding signal (ELF4) | binding signal (ELK4) | binding signal (ELK1) | binding signal (GABPA) | binding signal (ELF1) | binding signal (SPIB) | binding signal (ELF3) | binding signal (ERF) | binding signal (ETV7) |
| --- | --- | --- | --- | --- | --- | --- | --- | --- | --- | --- | --- |
| CCACAG | 1.01 fold enrichment (6-mer frequency, TF over GST control) | 1.01 fold enrichment (6-mer frequency, TF over GST control) | 1.03 fold enrichment (6-mer frequency, TF over GST control) | 1.04 fold enrichment (6-mer frequency, TF over GST control) | – | – | – | – | – | – | – |
| CACCCA | 1.1 fold enrichment (6-mer frequency, TF over GST control) | – | 1.12 fold enrichment (6-mer frequency, TF over GST control) | 1.04 fold enrichment (6-mer frequency, TF over GST control) | 1.12 fold enrichment (6-mer frequency, TF over GST control) | 1.11 fold enrichment (6-mer frequency, TF over GST control) | 1.01 fold enrichment (6-mer frequency, TF over GST control) | 1.03 fold enrichment (6-mer frequency, TF over GST control) | 1.14 fold enrichment (6-mer frequency, TF over GST control) | 1.06 fold enrichment (6-mer frequency, TF over GST control) | 1.03 fold enrichment (6-mer frequency, TF over GST control) |
